From ChEMBL document CHEMBL3988442, “University of Dundee, Small-Polar-MMV Screening Library” (2021)
Screen size: about 48,000 compounds; about 13,000 (27%) showed an effect of 50% or more. This is one part of the list.

Each molecule was assayed on Wolbachia pipientis (assay: Anti-Wolbachia Cell-Based Screen). Conditions: 5 µM.
Format: functional
Set-up: scale not given: in the data most compounds retested in dose-response had high values

| SMILES | Percent Effect [%] |
| --- | --- |
| O=C(NCCn1cc(Cl)cn1)C1CCN(C(=O)C2CC2)CC1 | 13.04 |
| CN(C)Cc1ccnc(C2CCCN2Cc2ccc3ncccc3c2)n1 (configuration not stated) | 102.5 |
| Cl.O=C(C1CCC1)N1C[C@@H](c2ccsc2)[C@@H]2CN(C3CCCC3)CC[C@@H]21 | 127.5 |
| CCC(CNC(=O)c1cc(OC)ccc1Br)N1CCc2ccccc2C1 (configuration not stated) | -23.56 |
| Cn1c(NCC(=O)N2CCCCC2)c(C#N)c(=O)n(C)c1=O | -4.549 |
| CC(=O)NCc1ccc(C(=O)N2CCCc3c(F)ccc(C)c32)o1 | -10.88 |
| CN1CC2(CCCN(Cc3cccc(Oc4ccccc4)c3)C2)OC1=O (configuration not stated) | 123.2 |
| COc1c(CNCCC(=O)NC2CCCCC2)c(C(C)C)nn1C | 109.1 |
| COc1ccc(CN(Cc2cnn(C)c2)CC(C)C)cn1 | -28.68 |
| CCO[C@H]1CC[C@H]2[C@@H]1OCCN2C(=O)COc1ccccc1 | 94.92 |
| Cc1cc(CN2CCN(C(=O)C3(C#N)CCCC3)CC2)on1 | -5.531 |
| COc1ncccc1C(=O)N1CC[C@H]2C[C@@H](C)O[C@@H]2C1 | 13.58 |
| CNC(=O)c1csc(-c2cccnc2)n1 | 130 |
| CCN1C[C@@H]2CN(C(=O)NCc3ccccc3)CCC[C@]2(C(=O)O)C1.O=C(O)C(F)(F)F | -6.91 |
| CC(=O)c1cn(CCC(=O)N[C@H](C(=O)O)C(C)C)c2ccccc12 | 14.47 |
| COc1ncc(C2(O)CCN(Cc3cc(F)cc(F)c3)CC2)c(OC)n1 | 125.6 |
| CCOc1ccccc1C(CC(=O)O)NC(C)=O (configuration not stated) | 10.47 |
| c1ccc(-n2cc(CN3CCCC3Cn3cccn3)nn2)cc1 (configuration not stated) | 141.8 |
| COc1ccccc1CC(=O)NCc1ccnc(NC2CC2)c1 | -7.733 |
| Cc1cc(F)ccc1NCC(=O)NCC(F)(F)F | 8.632 |
| Cc1nc(-c2ccccc2F)sc1C(=O)N1CCN(C)CC1 | 3.843 |
| CCOC(=O)C1CN(C(=O)COC)Cc2ncn(CC)c21 (configuration not stated) | -5.507 |
| Cn1ccc(NC(=O)CN2CCC(Oc3cnccn3)CC2)n1 | 107.4 |
| CCCN1CCC(Cc2nc(CN3CCN(C)CC3)no2)CC1 | -14.74 |
| CC(C)c1cc(C(=O)N2CCC3(CCc4ccccc4C(=O)N3)C2)no1 (configuration not stated) | 122.1 |
| CN1CCN(c2cc(CCNC(=O)C3CCC3)nc(C3CC3)n2)CC1 | -16.77 |

| SMILES | Percent Effect [%] |
| --- | --- |
| Cn1cc(C(=O)NC2CCCC2)c(-c2cccnc2)n1 | 1.647 |
| Cc1nc(CN2CCCC(NCCc3ccccc3Cl)C2)no1 (configuration not stated) | -3.863 |
| O=C(CC1CCCC1)NCCn1ccc(-c2ccncc2)n1 | -13.95 |
| CC(C)C1CN(C(=O)c2ccc(C(N)=O)cc2)CCS1 (configuration not stated) | 0.1325 |
| CCn1cc(NC(=O)NCC(O)COc2cccc(F)c2)cn1 (configuration not stated) | -10.6 |
| CC[C@@]1(O)CCN(C(=O)c2ccoc2)C[C@H]1O | -13.59 |
| Cc1nc2ccccc2n1Cc1cc(C(=O)N2C[C@@H](C)O[C@@H](C)C2)no1 | -14.98 |
| CCN1CCN(c2ccc(CNC(=O)c3ccc(Cl)o3)cn2)CC1 | 4.733 |
| Cc1ccc(CN2CC3(CCN(S(=O)(=O)c4ccccc4)C3)C2)o1 | -20.52 |
| CN(C)c1nccc(C2CCN(c3ncccn3)CC2)n1 | 131.2 |
| CC(C)c1cc(NC(=O)CN2CCCC2Cn2cccn2)on1 (configuration not stated) | -0.3726 |
| Cc1noc(C(C)C)c1C(=O)NCC(c1cccs1)N(C)C (configuration not stated) | 102.8 |
| O=C(CCN1CCCCO1)NCCSc1cnn[nH]1 | -10.06 |
| Cl.OC(CNCc1ccccc1C(F)(F)F)c1ccccc1 (configuration not stated) | -21.52 |
| Cc1ccc(S(=O)(=O)Cc2noc([C@@H]3C[C@@H](O)CN3C(C)C)n2)cc1 | -1.954 |
| Cn1nc(Cn2cccn2)c2c1CN(Cc1ccsc1)C2.O=C(O)C(F)(F)F | -9.596 |
| CCOCc1cnc2n1CCN(Cc1cccs1)C2C.O=C(O)C(F)(F)F (configuration not stated) | 10.91 |
| COc1ccccc1CN1C(=O)O[C@@H]2CN(Cc3cccc(C)n3)C[C@@H]21 | 8.298 |
| CCC1CN(C(=O)c2ccccc2N2CCCC2)CCN1C(C)C (configuration not stated) | -3.455 |
| Cc1cccc(N2CCN(C(=O)c3c(C)nn(C)c3C)CC2)c1C | 34.44 |
| CCN(C)c1ncnc2c1CCN(C(=O)c1ccc(C)o1)CC2 | 16.8 |
| Cc1ncc2c(n1)CN(CC(O)COc1ccc(C#N)cc1)CC2 (configuration not stated) | -6.644 |
| Cc1ccc(S(=O)(=O)N2CCC(Oc3cccnn3)CC2)c(C)c1 | -2.974 |
| Cc1nc(CCN)cc(N2CCCN(C(=O)c3ccco3)CC2)n1 | -5.504 |
| O=C(NC[C@]1(O)CN(Cc2ccccc2F)C[C@H]1O)c1ccccn1 | -4.429 |
| Cc1cc(C)c(CNc2cnn(CC(O)CN(C)C)c2)c(C)c1 (configuration not stated) | 97.23 |

| SMILES | Percent Effect [%] |
| --- | --- |
| Cc1cc(C(=O)N2C[C@H](CO)C[C@H](CN3CCOCC3)C2)nc(C)n1 | -11.42 |
| c1cc(CN2CCc3cncnc3C2)c2c(c1)OCCO2 | 51.63 |
| CNC(=O)CCNC(=O)Nc1cccc(Cl)c1SC(F)F | -9.606 |
| O=C(NC1=NCCS1)C1CSCN1C(=O)C1CCCC1 (configuration not stated) | -6.178 |
| CCn1c(C)nnc1SCCNc1nc(C)nc2c1cnn2C | -4.457 |
| O=C(CSc1ccccc1)N1CCc2c(ncnc2N2CCOCC2)C1 | 3.982 |
| CCN(Cc1csc(CS(C)(=O)=O)n1)c1cccc(F)c1 | 0.8671 |
| CC(NC(=O)NCc1cccc(Cl)c1)(C(=O)O)c1ccco1 (configuration not stated) | 5.605 |
| O=C(O)C(F)(F)F.O=C(c1cccnc1)N1CCCC2(COCCN(c3ccccc3)C2)C1 (configuration not stated) | 104.3 |
| O=C(NCc1cccnc1)C1CC(=O)N(CC2CC2)C1 (configuration not stated) | 7.078 |
| O=C(NCC1CC1)[C@H]1C[C@@H]2CN(C(=O)NCC3CCCCC3)C[C@H]1O2 | 9.811 |
| O=C(COCC1CC1)N1CCCC(n2cccn2)C1 (configuration not stated) | 4.687 |
| COc1cc(C(C)=O)ccc1OCC(=O)N(C)Cc1cnn(C)c1 | -3.043 |
| CC(=O)N1CCO[C@@H]2CN(S(=O)(=O)c3cccs3)CC[C@@H]2C1 | 114.4 |
| CCCOc1ccc(CN)c(OC(F)F)c1 | 2.024 |
| Cc1cc(=O)n(C)cc1NC(=O)Cc1cccc(F)c1 | -4.709 |
| CC(C)(C)Cc1noc2ncc(C(=O)N3CCCSCC3)cc12 | -8.808 |
| CCC(C)(C)NCc1nc(C(C)(C)NC(=O)OC(C)(C)C)no1 | 2.253 |
| CCNc1cc2c(nn1)CCN(C(=O)Cc1c(C)noc1C)C2 | -1.817 |
| Cn1nnn(-c2ccc(NS(=O)(=O)c3ccc(F)c(Cl)c3)cc2)c1=O | -5.508 |
| CCCc1nnc(NC(=O)NC(C)Cn2cccn2)s1 (configuration not stated) | 106.7 |
| Cc1ccccc1C(O)CNC(=O)Cc1ccc(F)cc1 (configuration not stated) | -16.74 |
| Cn1cnnc1CN1CCC2(CCCN(C3CCCCC3)C2=O)C1 (configuration not stated) | 111.9 |
| CC(CCn1cccn1)NCc1n[nH]c2c1CCCCC2 (configuration not stated) | -18.85 |
| Cc1cc(S(=O)(=O)NC(C)(C)CN)c(F)cc1F.Cl | 112.3 |
| CCCNC(=O)CCC(=O)n1nc(C)c2ccccc21 | 168.2 |

| SMILES | Percent Effect [%] |
| --- | --- |
| COc1cc(F)ccc1NC(=O)NC(C)C(=O)NC(C)(C)C (configuration not stated) | -5.015 |
| CCSCCC(=O)Nc1ncn(CC(=O)NCc2ccccc2)n1 | 1.311 |
| CN(C(=O)COC1CCCCC1)C1CCN(CC2CCOC2)CC1 (configuration not stated) | -5.016 |
| CCSCCN1CCCN(S(C)(=O)=O)CC1 | 101 |
| COc1c(CNCc2cccnc2N2CCN(C)CC2)c(C)nn1C | 102 |
| Cc1cc(N(C)C)cc(C2CCN(S(=O)(=O)c3cccnc3)C2)n1 (configuration not stated) | 129.7 |
| CN1CSC[C@H]1C(=O)N1CCN(Cc2cccc(F)c2)CC1 | -1.728 |
| Cn1cc(CN2CC3(CCN(C(=O)c4cscn4)C3)C2)cn1 | 2.986 |
| Cn1cnc(-c2nc(C(=O)NCCN3CCOCC3)c3ccccn23)c1 | -34.35 |
| CCCN(CC(=O)OC)S(=O)(=O)c1cnc2c(c1)c(C)nn2C | 9.963 |
| CCc1ccc(CNC(=O)c2ccc(N3CCOC3=O)cc2)s1 | -4.456 |
| COCCOc1cccc(C(=O)N2CCCC(n3ccnc3)C2)c1 (configuration not stated) | 85.64 |
| COCCn1cnnc1C(C)NC(=O)c1[nH]c2c(C)cc(C)cc2c1C (configuration not stated) | -15.82 |
| CCN1C(=O)C(c2ccccc2)CC12CCN(S(C)(=O)=O)CC2 (configuration not stated) | -8.52 |
| Cc1nnc(CCNC(=O)C(c2ccc(F)cc2)N(C)C)[nH]1 (configuration not stated) | 15.69 |
| CN(C)CC1CN(C(=O)CCc2ccccc2)Cc2nccn2C1.O=C(O)C(F)(F)F (configuration not stated) | 96.55 |
| Cc1n[nH]cc1CNC(=O)Nc1cccc(OCC(F)(F)F)c1 | -23.93 |
| Cc1cccc(C(=O)N2CCSCC2)c1NC(=O)c1cccnc1 | -13.65 |
| CC(C)N(CCS(C)(=O)=O)Cc1csc(-c2ccccc2F)n1 | -5.187 |
| CC(C)(C)c1n[nH]cc1CN1CCc2nc3ccsc3c(=O)n2CC1 | -17.99 |
| O=S(=O)(NCCn1ccc(-c2ccccn2)n1)C1CC1 | -6.765 |
| CSC1(CNC(=O)c2cccc(-n3cccn3)c2)CCOCC1 | 126.6 |
| O=C(Cn1nc2ccccc2n1)N1CCCC(O)(CN2CCCC2)C1 (configuration not stated) | -26.39 |
| CN(C)CCOc1ccccc1N1CCN(C(=O)C(C)(C)C#N)CC1 | 12.48 |
